From the supplement of paper PMC12645437, “Orthogonal IMiD-Degron Pairs Induce Selective Protein Degradation in Cells” (ACS Chemical Biology, 2025)
Whole data set: some 8,300 sequences, median “log2 fold change of degron read counts, EGFP-low vs EGFP+ sorted cells (limma voom), compound-induced degradation” near -1.1, cut for the highest 2% near 3.2. What follows is part of a selection rich in the highest values, with near analogues and random picks from the rest.

T1: CRBN, Q96SW2
T1 chain: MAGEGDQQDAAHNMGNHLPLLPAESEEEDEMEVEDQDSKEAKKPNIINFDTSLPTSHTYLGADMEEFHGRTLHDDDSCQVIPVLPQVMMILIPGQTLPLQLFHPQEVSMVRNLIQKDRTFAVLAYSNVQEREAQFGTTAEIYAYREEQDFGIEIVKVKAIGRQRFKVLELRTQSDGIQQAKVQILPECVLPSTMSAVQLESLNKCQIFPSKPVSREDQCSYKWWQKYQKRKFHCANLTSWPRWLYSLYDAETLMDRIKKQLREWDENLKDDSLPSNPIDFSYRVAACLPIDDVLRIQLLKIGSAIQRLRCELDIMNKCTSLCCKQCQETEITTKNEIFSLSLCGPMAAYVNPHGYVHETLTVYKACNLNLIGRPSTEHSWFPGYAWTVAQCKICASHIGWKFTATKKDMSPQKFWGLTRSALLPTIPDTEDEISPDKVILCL


Target: T1, CRBN, Q96SW2
Experiment: log2 fold change of degron read counts, EGFP-low vs EGFP+ sorted cells (limma voom), compound-induced degradation; higher = more compound-induced degradation of the degron-EGFP fusion; degrons are variants of IKZF1/3 zinc finger 2; compound dose not given here
Details: Jurkat, 18 h
[1] = compound: compound 19 (5-tert-butyl-thalidomide)
[2] = compound: compound 22 (5-morpholino-thalidomide)
[3] = compound: compound 33 (diphenyl IMiD analogue)
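Note: pooled lentiviral library of zinc finger degron-EGFP fusions in mCherry-positive Jurkat cells, FACS-sorted after compound exposure, with degron abundance counted by next-generation sequencing.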

| Sequence | log2 fold change of degron read counts [1] | log2 fold change of degron read counts [2] | log2 fold change of degron read counts [3] | log2 fold change of degron read counts (compound: thalidomide) |
| --- | --- | --- | --- | --- |
| FQCEICGARFTQKGNLLRHIKL [46F_47Q_49E_50I_52G_53A_54R_55F_67L_, Q9UKT9] | 0.106 | 2.1 | 1.34 | 3.7 |
| FGCSVCGHIFTQKGNLLRHIKL [46F_47G_49S_50V_52G_53H_54I_55F_67L_, Q9UKT9] | -1.23 | -2.7 | -2.06 | -1.9 |
| LHCPICGFDCTQKGNLLRHIKL [46L_47H_49P_50I_52G_53F_54D_55C_67L_, Q9UKT9] | -1.62 | -1.37 | 0.393 | -0.313 |
| FICNQCGREFTQKGNLLRHIKL [46F_47I_49N_50Q_52G_53R_54E_55F_67L_, Q9UKT9] | -2.93 | -3.08 | -3.08 | -3.43 |
| FQCEQCGACFTQKGNLLRHIKL [46F_47Q_49E_50Q_52G_53A_54C_55F_67L_, Q9UKT9] | -1.81 | 0.107 | 0.542 | 3.02 |
| FCCPICGANFTQKGNLLRHIKL [46F_47C_49P_50I_52G_53A_54N_55F_67L_, Q9UKT9] | 2.07 | 2.16 | 2.33 | 2.22 |
| FMCEICGRGFTQKGNLLRHIKL [46F_47M_49E_50I_52G_53R_54G_55F_67L_, Q9UKT9] | -1.28 | -1.8 | -0.771 | -1.76 |
| LRCPICGFRCTQKGNLLRHIKL [46L_47R_49P_50I_52G_53F_54R_55C_67L_, Q9UKT9] | -0.000253 | -0.254 | 0.655 | 1.06 |
| LDCPICGFRCTQKGNLLRHIKL [46L_47D_49P_50I_52G_53F_54R_55C_67L_, Q9UKT9] | 2 | 0.931 | 1.11 | 2.55 |
| LQCPICGFICTQKGNLLRHIKL [46L_47Q_49P_50I_52G_53F_54I_55C_67L_, Q9UKT9] | -0.0184 | 2.22 | 2.06 | 3.45 |
| LECPICGFRCTQKGNLLRHIKL [46L_47E_49P_50I_52G_53F_54R_55C_67L_, Q9UKT9] | 1.29 | 0.491 | 2.73 | 3.62 |
| LVCPICGFRCTQKGNLLRHIKL [46L_47V_49P_50I_52G_53F_54R_55C_67L_, Q9UKT9] | 1.86 | 3.01 | 1.42 | 3.2 |
| LYCPICGFRCTQKGNLLRHIKL [46L_47Y_49P_50I_52G_53F_54R_55C_67L_, Q9UKT9] | 3.08 | 3.4 | 1.5 | 1.15 |
| LTCPICGFRCTQKGNLLRHIKL [46L_47T_49P_50I_52G_53F_54R_55C_67L_, Q9UKT9] | 1.45 | 2.61 | 1.91 | 2.92 |
| LQCPICGFRCTQKGNLLRHIKL [46L_47Q_49P_50I_52G_53F_54R_55C_67L_, Q9UKT9] | 0.322 | 1.54 | 0.782 | 3.35 |
| LMCPICGFRCTQKGNLLRHIKL [46L_47M_49P_50I_52G_53F_54R_55C_67L_, Q9UKT9] | 0.588 | 1.13 | 2.13 | 2 |
| LTCPICGFICTQKGNLLRHIKL [46L_47T_49P_50I_52G_53F_54I_55C_67L_, Q9UKT9] | -0.0311 | 0.718 | 1.67 | 1.78 |
| LSCPICGFICTQKGNLLRHIKL [46L_47S_49P_50I_52G_53F_54I_55C_67L_, Q9UKT9] | 1.06 | 1.05 | 1.47 | 0.848 |
| LLCPICGFRCTQKGNLLRHIKL [46L_47L_49P_50I_52G_53F_54R_55C_67L_, Q9UKT9] | 0.662 | -0.346 | 0.856 | 2.44 |
